Values joined by “and” are separate entries in the source; they are usually repeats but may differ in a detail not shown here. Equal entries are not always repeated. The panel holds about 83,000 compounds, 20% with a hit somewhere; the sample as a whole holds those more often.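 The endpoint reported here, percent growth, reads 100 for growth as untreated, 0 for no net growth and -100 for all cells dead.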 Active and inactive are the calls of the source. How the source made its calls: active means growth percent below 10; inactive means the rest.
Test system: MDA-MB-468 breast
Assay: NCI-60 one-dose screen, 48 h (100 = growth as untreated, 0 = no growth, -100 = all killed)
Details: 10 µM unless noted

SMILES | growth
Cc1ccc(S(=O)(=O)N(CC[C@@H]2C[C@H]2c2cc3ccccc3o2)C(=O)NC2CCCCC2)cc1 | 95.3% (inactive)
Clc1ccc(Cc2nnc3sc(-c4cccnc4)nn23)cc1 | 94.2% (inactive)
N#C/C(=C\c1ccc(-c2ccccc2F)o1)c1nc(-c2ccco2)cs1 | -11% (active)
Nc1n[nH]c2cccc(C#Cc3cccc(C(=O)Nc4cccc(C(F)(F)F)c4)c3)c12 | 101% (inactive)
CNC(=S)N/N=C/CSC/C=N/NC(=S)NC | 66.8% (inactive)
CCOC(=O)c1cnc2cc(Cl)c(F)cc2c1Nc1cccc(NS(C)(=O)=O)c1 | 87.6% (inactive)
Cc1nn(-c2ccccc2)c(N2CCOCC2)c1/C=N/N=c1\sc2ccccc2n1C | 71.6% (inactive)
CC(=O)Nc1ccc(S(=O)(=O)N2C(=O)CCC2C(=O)Nc2ccc(Br)cc2)cc1 (stereo not given) | 20.6% (inactive)
COc1ccccc1/C=N\NC(=S)Nc1ccc(F)cc1 | 72.9% (inactive)
COc1cc2oc(-c3cccc(NC(=O)c4cccc([N+](=O)[O-])c4)c3)cc(=O)c2c(OC)c1OC | -1.02% (active)
CCOC(=O)C(c1ccccc1)N1C(=O)c2ccccc2C1=O (stereo not given) | 137% (inactive)
Nc1nc(Cl)c2ncn(Cc3cc4c(cc3I)OCO4)c2n1 | 7.98% (active)
O=C(CCCCCCNC(=O)C(O)(O)C(F)(F)F)Nc1ccc(Br)cc1 | 8.56% (active)
N#C/C(=C/N1C(=O)/C(=C/c2ccc([N+](=O)[O-])cc2)SC1=S)c1nc2ccccc2s1 | 84% (inactive)
O=c1c2cc(-c3ccccc3)sc2nc2sc(-c3ccccc3)nn12 | 101% (inactive)
CC(=O)O[C@H]1C[C@@]2(C)[C@@H](C[C@@H](O)[C@H]3[C@@]4(C)CC[C@H](N5CCCC5)[C@@H](C)[C@@H]4CC[C@@]32C)/C1=C(\CCC=C(C)C)C(=O)O | 94.6% (inactive)
CCN(Cc1cccc(S(=O)(=O)[O-])c1)c1ccc(C(=C2C=CC(=[N+](CC)Cc3cccc(S(=O)(=O)O)c3)C=C2)c2ccccc2S(=O)(=O)O)cc1 | 92.9% (inactive)
CCCCCCC(=O)C(C)C | 98.8% (inactive)
CC(=O)O[C@@H]1/C=C/C(=O)N[C@@H](C)CCC/C=C/[C@@H]2CCC[C@H]21 | 101% (inactive)
O=C(Nc1ccccc1)Nc1ccc(C(=O)/C=C/c2ccc(N3CCCC3)cc2)cc1 | 17.3% (inactive)

SMILES | growth
COc1ccc(-c2nc(S(=O)(=O)c3ccccc3)c(S(=O)CC(=O)N3CCC(C)CC3)o2)cc1 (stereo not given) | -15% (active)
CN(Cc1ccccc1)c1nc(Cl)c(C2CC(c3ccc4c(c3)OCO4)=NN2c2cc(Cl)cc(Cl)c2)s1 (stereo not given) | 103% (inactive)
COc1ccc(-c2cc(C(=O)N3N=C(c4ccc(N)cc4)CC3c3ccc(OC)cc3)c3cc(OC)ccc3n2)cc1 (stereo not given) | 37.6% (inactive)
OC(COc1ccccc1Cl)CN1CCN(c2ccc(Cl)cc2)CC1 (stereo not given) | 95.7% (inactive)
COc1cc(NCc2cn(-c3ccc(C(=O)O)cc3)nc2-c2ccc(C(=O)O)cc2)cc(OC)c1OC | 102% (inactive)
Cc1cc(SC#N)cc(C(C)(C)C)c1O | 105% (inactive)
O=C(Cn1ccc(=O)[nH]c1=O)c1ccc([N+](=O)[O-])o1 | 44.4% (inactive)
CC/C=C1/C(=O)C=C[C@@H]1C/C=C\CCCC(=O)OC | 77.6% (inactive)
O=c1c2cc(C(F)(F)F)ccc2sc2c(NCCCNCCO)nc3ccccc3c12 | -74.3% (active)
CN(C[C@H]1Cc2c(cccc2N2CCN(Cc3ccccn3)CC2)CN1)[C@H]1CCCc2cccnc21 | 63.4% (inactive)
N#Cc1c(N)[nH]c(S)c1C#N | 103% (inactive)
CCCCCCCCCCCCCCCCCCNC(=O)[C@H]1CSC(c2ccc(F)c(OC)c2)N1 (stereo not given in full) | 44.1% (inactive)
NC1=CC(=O)C(=O)c2cccnc21 | 81.3% (inactive)
COc1cccc2c1c1nc3cc(C)c(C)cc3nc1n2CCN(C)C | -8.02% (active)
Cn1cc(-c2cc3ncnc(Nc4ccc(CC(=O)Nc5nc(C(C)(C)C)cs5)cc4)c3s2)cn1 | 31.2% (inactive)
COc1cc(NCCCCCN=C(N)NC(N)=NC(C)C)c2ncccc2c1 | -63.5% (active)
C=C1C(=O)O[C@H]2[C@H]1CC/C(COC(=O)NCc1ccc(Cn3c(=O)sn(-c4ccccc4)c3=O)cc1)=C\CC[C@@]1(C)O[C@@H]21 | -33.8% (active)
O=C(O)c1ccccc1Cc1ccc(F)c2ccccc12 | 110% (inactive) and 102% (inactive)
CCOP(=O)(OCC)c1nc(-c2ccccc2)oc1NCc1cccnc1 | 114% (inactive)
CCOC(=O)C1=C(C)C(Cl)=N/C1=C\c1[nH]c(Cl)c(C)c1C(=O)OCC | 102% (inactive)

Source: PubChem BioAssay (NCI)
